This is a sample that favours compounds with a hit; in the whole collection about 1.6% have one here.
PKA-R1A activ = activators of PKA-R1A complex; activation, % at 11.4 µM; PKA-R1A dissociation, Cy5-IP20 fluorescence polarization; scaled: DMSO 0%, 113 µM cGMP 100%; AID 504707; actives 0.083% (n = 340,000);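 active = percent activation above the mean of all tested compounds plus 3 SD, cut at about 19% in these data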;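 note: higher means more PKAc released from R1A so a rise in polarization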
ATG4B inhibitor = inhibitors of human ATG4B cysteine protease. Q9Y4P1. ATG4B cleavage of LC3-PLA2, NBD-HPC fluorescence, 1 h. inhibition, % at 8.33 µM. actives 0.51% (n = 340,000); in the data active = inhibition above about 40%
Target sequence (Q9Y4P1 whole entry, looked up): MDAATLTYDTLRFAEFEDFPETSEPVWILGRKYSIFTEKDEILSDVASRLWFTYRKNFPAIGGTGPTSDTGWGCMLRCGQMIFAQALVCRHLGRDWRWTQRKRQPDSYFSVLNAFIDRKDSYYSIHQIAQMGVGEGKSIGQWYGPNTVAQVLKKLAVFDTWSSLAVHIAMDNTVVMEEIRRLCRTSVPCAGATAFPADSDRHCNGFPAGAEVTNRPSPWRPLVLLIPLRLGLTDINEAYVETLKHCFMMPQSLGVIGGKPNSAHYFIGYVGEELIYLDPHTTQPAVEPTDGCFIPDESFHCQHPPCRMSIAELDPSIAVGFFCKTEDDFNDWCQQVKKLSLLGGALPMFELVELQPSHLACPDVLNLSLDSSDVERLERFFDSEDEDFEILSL
VLA-4 inh = inhibition in a human VLA-4 binding assay; inhibition, % (about 7 µM as worked out from the volumes in the protocol); actives 0.2% (n = 330,000); VLA-4 expressing cells, ligand binding flow cytometry; in the data active = inhibition above about 50%
NRP1-CendR mod = NRP-1/CendR interaction modulation. O14786. FAM-RPARPAR peptide binding to NRP-1, fluorescence polarization. inhibition, % at 25 µM. actives 0.85% (n = 360,000);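 active = inhibition or corrected inhibition above about 18%, plus a signal ratio from 0.5 to 1.5, limit read from the data, passing the limit was not always enough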
PKA-R2B activ = activators of human PKA-R2B complex. P22694+P31323. PKA-R2B holoenzyme dissociation, Cy5-IP20 fluorescence polarization; R2B truncated from residue 108, S112A mutant; 0% DMSO only, 100% 113 µM cGMP. activation, % at 11.4 µM. actives 0.079% (n = 340,000);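 active = activation above a cutoff set at the mean over all compounds plus 3 SD, cut at about 18% in these data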;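 note: higher means more holoenzyme dissociation and a rise in polarization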
* hit, by the source's call; . = no result shown.

SMILES | PKA-R1A activ | ATG4B inhibitor | VLA-4 inh | NRP1-CendR mod | PKA-R2B activ
CC(=O)Nc1cccc(C(=O)OCC(=O)NNC(=O)c2cccs2)c1 | 10 | -1 | 4 | -3 | -7
Cc1cc(C)n(-c2nnc(NCc3ccc(Cl)cc3)nn2)n1 | -2 | 8 | -6 | 30* | -13
COc1cc(OC)c(C(=O)OCC(=O)Nc2cc(C)on2)cc1OC | 5 | 1 | -8 | 36* | 10
O=C(NCc1ccco1)C1CCN(S(=O)(=O)c2cccc([N+](=O)[O-])c2)CC1 | 4 | -4 | 6 | 28* | 4
CCc1ccccc1NC(=O)CN(C)C(=O)COC(=O)c1ccco1 | -5 | -2 | 0 | 6 | 1
O=C1COc2ccc(C(=O)COC(=O)CCc3ccc(S(=O)(=O)N4CCOCC4)cc3)cc2N1 | 0 | -5 | 11 | 35* | 8
CC1(C(=O)Nc2ccc3c(c2)OCCO3)CCC(=O)N1CCc1c[nH]c2ccccc12 (stereo not drawn) | . | . | . | 4 | .
CCCCCCCCC[n+]1cccc2c3ccccc3ccc21 | -8 | 3 | -14 | 33* | 3
CCCn1nc([N+](=O)[O-])c(C(C#N)c2nc3ccccc3o2)c(Cl)c1=O (stereo not drawn) | -2 | 84* | -6 | -1 | -2
C[C@@H]1CN([C@@H](C)CO)C(=O)Cc2cc(NS(=O)(=O)c3ccccc3)ccc2O[C@H]1CN(C)S(C)(=O)=O | -4 | -13 | -1 | 21* | 8
CCCN(C(=O)Cn1c(C(F)(F)F)nc2ccccc21)C1CCS(=O)(=O)C1 (stereo not drawn) | -14 | -2 | -3 | 45* | -1
C[C@@H]1CN([C@H](C)CO)C(=O)Cc2cc(NC(=O)Nc3ccccc3)ccc2O[C@@H]1CN(C)Cc1ccc2c(c1)OCO2 | -15 | -12 | 0 | 14 | -5
CCOC(=O)[C@]12CCC=C1N(Cc1cccc3ccccc13)C(=O)[C@H](CC(=O)N1CCN(C(=O)c3ccco3)CC1)C2 | . | . | . | 6 | .
Cc1cccc(C)c1-n1nnnc1C(c1ccnc2ccccc12)N1CCN(C(=O)OCc2ccccc2)CC1 (stereo not drawn) | . | . | . | -5 | .
CCOC(=O)Cc1csc(NC(=O)Nc2ccc(Cl)cc2)n1 | 2 | -2 | 0 | 26* | -5
NC(=S)NN=Cc1c[nH]c2nccnc12 | -4 | . | . | -5 | 1
CNC(=O)NC(=O)CSc1cccc(C(F)(F)F)c1 | 4 | -5 | 16 | 38* | -3
CC1OC(CC(=O)O)CC2=C1C(=O)c1c(O)cccc1C2=O (stereo not drawn) | -1 | 8 | . | 35* | -9
Cc1ccc(S(=O)(=O)/N=C2\C=C(NS(=O)(=O)c3ccccc3)C(=O)c3ccccc32)cc1 | -10 | -1 | . | 65* | -6
COc1cc2c(c(OC)c1OC)C(=O)C(=Cc1ccccc1)O2 | -5 | -18 | . | 26* | -1
CN(CC(=O)Nc1ccccc1Cl)C(=O)C1CSC2(C)CCC(=O)N12 (stereo not drawn) | -5 | -1 | -1 | 21* | 1
O=C(CSc1nc2ccccc2c(=O)n1-c1ccccc1)N/N=C/C=C/c1ccccc1[N+](=O)[O-] | -8 | 22 | 0 | 18 | -5
CCOCCCNC(=O)C(c1ccc(C)cc1)N(Cc1cccs1)C(=O)c1ccccc1O (stereo not drawn) | -16 | -5 | 0 | 29* | -3
Cc1ccccc1C(=O)Oc1cc(N)n(S(C)(=O)=O)n1 | -5 | 9 | 3 | 18* | 5
CN(C1=C(NC(=O)c2ccccc2)C(=O)c2ccccc2C1=O)C1CCS(=O)(=O)C1 (stereo not drawn) | -18 | . | 5 | 45* | -4
SMILES | PKA-R1A activ | ATG4B inhibitor | VLA-4 inh | NRP1-CendR mod | PKA-R2B activ
O=C(Nc1ccc(Cl)cc1)N[C@@H]1CC[C@H](CCNS(=O)(=O)c2ccccc2F)O[C@@H]1CO | . | . | . | 2 | .
CC1(C)CC(=O)C2=C(C1)Nc1ccccc1NC2c1cccc(F)c1 (stereo not drawn) | 5 | 9 | 6 | -12 | 0
CCc1cc2c(=O)c(-c3nc4ccccc4n3C)coc2c(CN2CCN(C)CC2)c1O | -4 | 6 | 7 | 22* | 6
O=S1(=O)N[C@H](Cc2ccccc2)COc2cc(N3CCC[C@H]3CO)ccc21 | . | . | . | 9 | .
COc1ccc(S(=O)(=O)N2CCCCC2)cc1NC(=O)CCCOc1ccc(C)cc1 | 1 | -2 | 14 | 10 | -11
O=C(O)CCCC(=O)N1CCc2cc(S(=O)(=O)N3CCc4ccccc43)ccc21 | -9 | -2 | -1 | 30* | -3
Cc1ccccc1-n1c(SCC(=O)N2CCC(C(=O)O)CC2)nnc1-c1ccncc1 | 1 | 6 | 8 | -2 | -9
S=C(Nc1cccc2ccccc12)NN1CCOCC1 | 0 | -8 | 6 | 25* | -6

Screening results as filed in PubChem.
